± gives the standard deviation of the averaged measurements. Whole data set: some 25,000 sequences, median “ln(normalized median fluorescence intensity)” near 8.6, cut for the highest 2% near 10. The entries come from a sample that favours the highest values as a whole.
The sequences below were run on PfAP2-EXP AP2 domain (GST-tagged) (assay: gcPBM binding intensity (ln(normalized median fluorescence intensity)); higher = stronger DNA binding).
In short: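 Binding of GST-tagged P. falciparum DNA-binding domains, expressed in E. coli and used at about 25 μg on average, was carried out for 1 h in 1× PBS containing 1% milk, 0.2 mg/ml BSA, 0.5% salmon testes DNA and 0.03% Triton X-100. The target was an Agilent 4 × 180k array of primer-extended double-stranded 36-bp intergenic genomic probes plus negative controls, read with Alexa488 anti-GST antibody at 488 nm. Binding intensity is the highest Masliner-normalised natural-log median intensity across replicate spots of either probe orientation.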
For “ATATAACACAAGGGCACACATATACCTTTCCTTTTT [CACACA_site412]”, the “gcPBM binding intensity (ln)” value was 8.77 ± 0.36. With “TGAAATGATATATAAACACACATATATAAATATGTA [CACACA_site7616]” the “gcPBM binding intensity (ln)” value was 8.18 ± 0.42. With “AAATTTATAAATTAAAGTACATATTTCTTGAATATT [XGTACX_site859]” the “gcPBM binding intensity (ln)” value was 8.34 ± 0.48. With “ATAAAATGAACCTTTTGTACATATATATATATATAT [XGTACX_site4610]” the “gcPBM binding intensity (ln)” value was 10.1 ± 0.57. “TATATTATATTTTTATGTACATATATGTTTTTTTTT [XGTACX_site8239]” was tested, and the “gcPBM binding intensity (ln)” value was 8.52 ± 0.092. In the case of “AAAAAAAAAATTGAAAGTACACAAATGGGGTATTAT [XGTACX_site3960]”, the “gcPBM binding intensity (ln)” value is reported as 8.75 ± 0.35. With “TATATTTATTTATACACATGCATATTTTAAGGGCTC [TGCATGCA_site885]” the “gcPBM binding intensity (ln)” value was 8.72 ± 0.4. In the case of “ATATATATATATTGTACACACATTTATGCATATATA [CACACA_site5738]”, the “gcPBM binding intensity (ln)” value is reported as 9.97 ± 0.3. In the case of “TTTAATATATATATGTGTACATATAAATTATATATA [XGTACX_site8511]”, the “gcPBM binding intensity (ln)” value is reported as 8.2 ± 0.23. For “GGTATACACAAGTATACACACATATAAATATAAATA [CACACA_site7511]”, the “gcPBM binding intensity (ln)” value was 8.5 ± 0.45. With “AATAAAAATAAAAGCACACATAAATATATATATATT [CACACA_site1441]” the “gcPBM binding intensity (ln)” value was 8.66 ± 0.39. For “GTATTTTTAAATGACACACACATATATAAATATGTA [CACACA_site6880]”, the “gcPBM binding intensity (ln)” value was 8.38 ± 0.31. For “ATATTTTTAGATTCAGAAAAAAGATTCAACTTACTC [CACACA_negctrl_site1357]”, the “gcPBM binding intensity (ln)” value was 8.25 ± 0.45. For “TTGGTGATATTTTTCTCACACATTTACCAGAGATGT [CACACA_site4684]”, the “gcPBM binding intensity (ln)” value was 8.44 ± 0.37. With “TACAGAAATTTATATATATATATATATATATATATA [XGTACX_negctrl_site209]” the “gcPBM binding intensity (ln)” value was 9.95 ± 0.62. In the case of “TTTATATAGAAACACACACACAAAAAAAAAAAAAAA [CACACA_site2646]”, the “gcPBM binding intensity (ln)” value is reported as 8.24 ± 0.52. For “GTATGTATGTATATATGTACACATTATTATTTAATG [XGTACX_site5802]”, the “gcPBM binding intensity (ln)” value was 8.78 ± 0.11. In the case of “AAATTTCAATAATCTACACACATAAAAAAACAAAAG [CACACA_site1702]”, the “gcPBM binding intensity (ln)” value is reported as 8.82 ± 0.52. With “TATTAATTTTTATTATGTACATAAATAATTTATATT [XGTACX_site5456]” the “gcPBM binding intensity (ln)” value was 8.39 ± 0.28. In the case of “AACCAAATTTCACCATGTACATATTGATAAATATAT [XGTACX_site1374]”, the “gcPBM binding intensity (ln)” value is reported as 8.7 ± 0.34. With “TTAATAAACCTTAGATGTACAGTTATATATAAAATA [XGTACX_site6681]” the “gcPBM binding intensity (ln)” value was 8.54 ± 0.52. For “TATAAAATTTAAATTATACACACTTAAGTAACATCA [CACACA_site531]”, the “gcPBM binding intensity (ln)” value was 8.74 ± 0.35. For “TATTCCCCCCAACACACACACACACCGACATACCAC [CACACA_site8723]”, the “gcPBM binding intensity (ln)” value was 10.2 ± 0.23. “ATGCTTCCTTAGGAATGTACACACATATATAATATG [XGTACX_site873]” was tested, and the “gcPBM binding intensity (ln)” value was 8.69 ± 0.35. “TTTTTTTTTTACTTCACACATATACATTTATATTTA [CACACA_site4385]” was tested, and the “gcPBM binding intensity (ln)” value was 8.7 ± 0.44. With “ATATATATATATATATGTACATATTTTTTATTTTAT [XGTACX_site5761]” the “gcPBM binding intensity (ln)” value was 10.1 ± 0.5. In the case of “CACATATATACACATACACACACACCCATACACCCA [CACACA_site8505]”, the “gcPBM binding intensity (ln)” value is reported as 8.77 ± 0.33. “AAATGTATATATGTATGTACATATATATATATATAT [XGTACX_site5778]” was tested, and the “gcPBM binding intensity (ln)” value was 10 ± 0.35. “CATATACGCAAACACACACACATATATATATATATA [CACACA_site501]” was tested, and the “gcPBM binding intensity (ln)” value was 10.2 ± 0.4. With “AAAAAATGTTAAAAAAGTACTTTCTTTATTTAATAA [XGTACX_site2908]” the “gcPBM binding intensity (ln)” value was 8.07 ± 0.4. For “TTAAATATAATATTATGTACTAAATATTTTTTTATT [XGTACX_site6121]”, the “gcPBM binding intensity (ln)” value was 8.09 ± 0.37. With “AAAAAAAAATGAAAAGAAAAAAAAAGAAAAAAGGGA [CACACA_negctrl_site287]” the “gcPBM binding intensity (ln)” value was 8.61 ± 0.67. For “TTATTTTTATATTTTAATTTTAAAAAAATTTTAATT [CACACA_negctrl_site777]”, the “gcPBM binding intensity (ln)” value was 8.04 ± 0.46. “TTAAAAATAATATTATGTACTAAGAATAAATATATA [XGTACX_site3100]” was tested, and the “gcPBM binding intensity (ln)” value was 8.34 ± 0.43. With “ATACATATATACATATGTACATATATATATATATAT [XGTACX_site8206]” the “gcPBM binding intensity (ln)” value was 9.9 ± 0.39. For “TCATAAAAAGGAATCTTTAAGATATTTTATAAGCTC [XGTACX_negctrl_site18]”, the “gcPBM binding intensity (ln)” value was 8.06 ± 0.5. In the case of “TTATTTTATCACACATGTACATATGTTAATTTTTTT [XGTACX_site5598]”, the “gcPBM binding intensity (ln)” value is reported as 8.84 ± 0.33. “TACCTAAATAAATGGACACACACATATATATATATA [CACACA_site8407]” was tested, and the “gcPBM binding intensity (ln)” value was 10.1 ± 0.3. “TTTTCTTTTAAACATATATATATATATATATATATA [XGTACX_negctrl_site559]” was tested, and the “gcPBM binding intensity (ln)” value was 10.4 ± 0.23. With “AAAAAAAAAAAAAAAACACACAAACATCAAATTACT [CACACA_site6950]” the “gcPBM binding intensity (ln)” value was 8.69 ± 0.24. For “TATTCATGCATATACACACACATATATTTATATTTT [CACACA_site7786]”, the “gcPBM binding intensity (ln)” value was 8.77 ± 0.35. For “ATAGATATACATATCACACATATATATATATATATA [CACACA_site4985]”, the “gcPBM binding intensity (ln)” value was 10.2 ± 0.23. With “ATTTATTGACTATTTACACACATATTTATTATAATA [CACACA_site1624]” the “gcPBM binding intensity (ln)” value was 8.9 ± 0.52. With “ATATATATATATATATGTACATATACACATGTGTGC [XGTACX_site168]” the “gcPBM binding intensity (ln)” value was 10.1 ± 0.33.
